From PubChem BioAssay (EPA / NIEHS)
Inconclusive results are not listed. Calls of active or inactive are those of the source. How the source made its calls, unless noted: active means hit-call score of the fitted dose curve at least 0.9, where 1 is the maximum; inconclusive means response in the unintended direction; inactive means score below 0.9.

Biological target: Retinoic acid receptor RXR-alpha (Homo sapiens) (UniProt P19793)
Assay: ATG_RXRa_TRANS: Attagene TRANS-FACTORIAL HepG2 Assay for human Retinoid X Receptor alpha (RXRa) (AID 2283012)
Conditions: not given
How it was run: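 Measures exogenous chimeric NR-GAL4 activity in transfected HepG2 liver cells after 24 h of dosing. Induced reporter mRNA was detected by RT-PCR with capillary electrophoresis, and gain of signal was analysed against DMSO.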

E-selectin (Homo sapiens), sequence (P16581 whole entry, looked up): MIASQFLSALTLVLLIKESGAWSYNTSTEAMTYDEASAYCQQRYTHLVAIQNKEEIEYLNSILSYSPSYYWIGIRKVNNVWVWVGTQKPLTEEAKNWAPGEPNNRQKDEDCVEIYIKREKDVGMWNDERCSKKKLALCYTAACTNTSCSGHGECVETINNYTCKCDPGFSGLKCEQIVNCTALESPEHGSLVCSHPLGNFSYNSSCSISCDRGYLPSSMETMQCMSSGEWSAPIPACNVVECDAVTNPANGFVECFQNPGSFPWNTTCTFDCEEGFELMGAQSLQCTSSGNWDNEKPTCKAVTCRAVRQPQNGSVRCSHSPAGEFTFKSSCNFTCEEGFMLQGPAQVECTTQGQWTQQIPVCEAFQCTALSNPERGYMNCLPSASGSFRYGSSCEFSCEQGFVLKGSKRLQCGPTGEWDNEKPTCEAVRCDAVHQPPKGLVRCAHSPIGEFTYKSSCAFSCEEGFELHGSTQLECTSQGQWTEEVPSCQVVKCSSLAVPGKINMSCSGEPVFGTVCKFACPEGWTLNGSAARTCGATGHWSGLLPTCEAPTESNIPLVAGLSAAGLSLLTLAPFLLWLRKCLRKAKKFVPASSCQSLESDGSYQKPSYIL
Retinoic acid receptor RXR-alpha (Homo sapiens), sequence (P19793 whole entry, looked up): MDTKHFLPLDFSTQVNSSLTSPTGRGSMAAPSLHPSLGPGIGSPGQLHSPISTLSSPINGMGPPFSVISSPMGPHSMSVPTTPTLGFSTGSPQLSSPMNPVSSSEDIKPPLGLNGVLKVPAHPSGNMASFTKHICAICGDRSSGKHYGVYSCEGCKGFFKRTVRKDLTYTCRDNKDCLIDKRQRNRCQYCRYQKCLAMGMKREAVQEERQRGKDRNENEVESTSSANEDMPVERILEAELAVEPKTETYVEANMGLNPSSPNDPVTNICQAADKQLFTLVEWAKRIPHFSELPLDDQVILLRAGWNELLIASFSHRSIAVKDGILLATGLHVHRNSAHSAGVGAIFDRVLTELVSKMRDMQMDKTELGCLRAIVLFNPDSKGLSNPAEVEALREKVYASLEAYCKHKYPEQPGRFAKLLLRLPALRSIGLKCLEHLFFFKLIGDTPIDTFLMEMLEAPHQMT

| Structure (SMILES) | outcome |
| --- | --- |
| Clc1nc(C(Cl)(Cl)Cl)c(Cl)c(Cl)c1Cl | inactive |
| O=P(c1ccccc1)(c1ccccc1)c1ccccc1 | inactive |
| CC(O)C(C)O (centres undefined) | inactive |
| OC1OC[C@@H](O)[C@H](O)[C@H]1O (some centres undefined) | inactive |
| Cc1c(N(C)C)c(=O)n(-c2ccccc2)n1C | inactive |
| COc1ccc(OC)c(OC)c1 | inactive |
| CCCCCCCCCCCCCCCC(=O)OC[C@H](O)[C@H]1OC(=O)C(O)=C1O | inactive |
| C/C=C(\C)C(=O)OCc1ccccc1 | inactive |
| CCCC(C)C=O (centres undefined) | inactive |
| CC1(C)[C@@H]2CC[C@@]1(C)[C@H](O)C2 | inactive |
| NCCNCCN | inactive |
| C=CC(=O)OCCn1c(=O)n(CCOC(=O)C=C)c(=O)n(CCOC(=O)C=C)c1=O | inactive |
| Cc1ccc(O)c(C(C)(C)C)c1 | inactive |
| C=C[Si](OCC)(OCC)OCC | inactive |
| CC1=CCC(O)(C(C)C)CC1 (centres undefined) | inactive |
| O=C(Nc1ccccc1)c1cc([N+](=O)[O-])ccc1Cl | inactive |
| Clc1ccc(Cl)c(Cl)c1Cl | inactive |

Biological target: human Retinoid X Receptor beta (RXRb), RXRB (gene 6257) (UniProt P28702)
Sequence (P28702 whole entry, looked up): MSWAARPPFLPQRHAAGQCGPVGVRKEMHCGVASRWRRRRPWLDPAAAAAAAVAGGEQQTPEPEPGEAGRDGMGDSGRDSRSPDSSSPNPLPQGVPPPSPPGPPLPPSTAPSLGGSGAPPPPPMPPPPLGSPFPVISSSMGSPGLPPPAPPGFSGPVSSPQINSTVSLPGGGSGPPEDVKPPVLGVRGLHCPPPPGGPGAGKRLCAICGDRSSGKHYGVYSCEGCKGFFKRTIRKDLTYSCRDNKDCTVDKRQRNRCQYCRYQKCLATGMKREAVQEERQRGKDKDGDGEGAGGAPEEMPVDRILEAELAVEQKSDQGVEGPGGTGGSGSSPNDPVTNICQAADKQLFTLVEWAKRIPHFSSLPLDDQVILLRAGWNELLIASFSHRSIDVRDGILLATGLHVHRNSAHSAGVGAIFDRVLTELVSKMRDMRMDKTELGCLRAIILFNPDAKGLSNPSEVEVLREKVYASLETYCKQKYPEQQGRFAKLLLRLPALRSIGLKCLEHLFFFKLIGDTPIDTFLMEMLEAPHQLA
Assay: ATG_RXRb_TRANS: Attagene TRANS-FACTORIAL HepG2 Assay for human Retinoid X Receptor beta (RXRb) (AID 2283013)
Conditions: not given
How it was run: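 Chimeric receptor-Gal4 activity was assessed in transiently transfected human HepG2 cells after 24 h exposure. Transcripts from GAL4-UAS reporters were quantified by fluorescent RT-PCR and capillary electrophoresis, with DMSO as negative control and baseline.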

| Structure (SMILES) | outcome | AC50 |
| --- | --- | --- |
| CC(=O)C(=O)O | inactive | – |
| COc1ccnc(CS(=O)c2nc3cc(OC(F)F)ccc3[nH]2)c1OC (centres undefined) | inactive | – |
| CCc1c(C)cc(N)c(CC)c1N | inactive | – |
| CCCCC[Si](OCC)(OCC)OCC | inactive | – |
| Nc1ccc(F)c([N+](=O)[O-])c1 | inactive | – |
| CCCCC(CC)COCCC#N (centres undefined) | – | 51.1 µM (active) |
| CC(=O)Nc1ccccc1O | inactive | – |
| COc1cc(C)cc(O)c1 | inactive | – |
| Clc1nc(C(Cl)(Cl)Cl)c(Cl)c(Cl)c1Cl | – | 21.8 µM (active) |
| OC1OC[C@@H](O)[C@H](O)[C@H]1O (some centres undefined) | inactive | – |
| C/C=C(\C)C(=O)OCc1ccccc1 | inactive | – |
| CCCC(C)C=O (centres undefined) | inactive | – |
| NCCNCCN | inactive | – |
| ClCCCl | inactive | – |
| CCCCCCCCCCCCCOS(=O)(=O)O | – | 12.9 µM (active) |
| Cc1ccc(O)c(C(C)(C)C)c1 | – | 9 µM (active) |
| C=C[Si](OCC)(OCC)OCC | inactive | – |

Biological target: human Thyroid Receptor alpha (THRa1), THRA (gene 7067) (UniProt P10827)
Sequence (P10827 whole entry, looked up): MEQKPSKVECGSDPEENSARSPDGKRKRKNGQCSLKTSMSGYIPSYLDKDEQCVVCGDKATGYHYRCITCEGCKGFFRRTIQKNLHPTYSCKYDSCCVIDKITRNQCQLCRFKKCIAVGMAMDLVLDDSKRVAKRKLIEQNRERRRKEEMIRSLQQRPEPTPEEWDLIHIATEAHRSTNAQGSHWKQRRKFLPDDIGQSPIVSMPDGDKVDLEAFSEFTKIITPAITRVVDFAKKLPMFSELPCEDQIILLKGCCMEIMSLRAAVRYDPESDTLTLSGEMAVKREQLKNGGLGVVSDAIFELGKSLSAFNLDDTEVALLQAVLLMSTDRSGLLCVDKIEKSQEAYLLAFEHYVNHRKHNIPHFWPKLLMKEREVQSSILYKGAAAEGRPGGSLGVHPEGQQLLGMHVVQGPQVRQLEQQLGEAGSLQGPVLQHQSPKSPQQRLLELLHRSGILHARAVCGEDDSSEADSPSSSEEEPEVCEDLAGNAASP
Assay: ATG_THRa1_TRANS: Attagene TRANS-FACTORIAL HepG2 Assay for human Thyroid Receptor alpha (THRa1) (AID 2283014)
Conditions: not given
How it was run: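 Transient HepG2 transfection, NR-Gal4 chimera driving GAL4-UAS reporters; 24 h compound exposure; total RNA, oligo(dT) RT, PCR, fluorescent primer extension, capillary electrophoresis. Upward direction vs DMSO control.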

| Structure (SMILES) | outcome |
| --- | --- |
| O=C(O)c1cccc([N+](=O)[O-])c1 | inactive |
| Nc1cc(Cl)c(O)c(Cl)c1 | inactive |
| CCO[Si](CCCS)(OCC)OCC | inactive |
| COC(C)CCO (centres undefined) | inactive |
| O=S(=O)(O)c1ccc(O)c2ncccc12 | inactive |
| COc1ccc(Cl)cc1C | inactive |
| Cc1cccc(C)c1[N+](=O)[O-] | inactive |
| Nc1ccc(F)c([N+](=O)[O-])c1 | inactive |
| Cc1ccc2ccccc2n1 | inactive |
| CCC(=O)OCc1ccccc1 | inactive |
| COc1cc(C)cc(O)c1 | inactive |
| CC(=O)Nc1ccc(C)cc1C | inactive |
| CC(CCO)CCCC(C)(C)O (centres undefined) | inactive |
| O=Cc1ccc(Cl)c([N+](=O)[O-])c1 | inactive |
| Clc1nc(C(Cl)(Cl)Cl)c(Cl)c(Cl)c1Cl | inactive |
| CC(O)C(C)O (centres undefined) | inactive |
| Cc1c(N(C)C)c(=O)n(-c2ccccc2)n1C | inactive |
| COc1ccc(OC)c(OC)c1 | inactive |
| CCCCCCCCCCCCCCCC(=O)OC[C@H](O)[C@H]1OC(=O)C(O)=C1O | inactive |
| C/C=C(\C)C(=O)OCc1ccccc1 | inactive |
| CC1(C)[C@@H]2CC[C@@]1(C)[C@H](O)C2 | inactive |
| C=CC(=O)OCCn1c(=O)n(CCOC(=O)C=C)c(=O)n(CCOC(=O)C=C)c1=O | inactive |
| CC1=CCC(O)(C(C)C)CC1 (centres undefined) | inactive |
| O=C(Nc1ccccc1)c1cc([N+](=O)[O-])ccc1Cl | inactive |
| Clc1ccc(Cl)c(Cl)c1Cl | inactive |

Read-out: E-selectin (Homo sapiens) (UniProt P16581)
Assay: BSK_3C_Eselectin: BioMAP Diversity Plus: 3C Assay for Eselectin Biomarker Activity (AID 2283015; active means hit-call score of the fitted dose curve at least 0.9, where 1 is the maximum; inactive means score below 0.9;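 on outcome: cell surface E-selectin protein quantified by ELISA 24 h after dosing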)
Conditions: primary human endothelial cells (HUVEC); actives raise or lower the signal
How it was run: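 HUVEC, 3C stimulation; compound exposure 24 h; E-selectin by ELISA; gain- or loss-of-signal fitted bidirectionally vs DMSO baseline.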

| Structure (SMILES) | outcome | AC50 |
| --- | --- | --- |
| O=C=NC1CCC(CC2CCC(N=C=O)CC2)CC1 (centres undefined) | inactive | – |
| CCc1c(C)cc(N)c(CC)c1N | inactive | – |
| CCCCC(CC)COCCC#N (centres undefined) | inactive | – |
| CCC(=O)OCc1ccccc1 | inactive | – |
| CC(=O)Nc1ccccc1O | inactive | – |
| O=P(c1ccccc1)(c1ccccc1)c1ccccc1 | inactive | – |
| OC1OC[C@@H](O)[C@H](O)[C@H]1O (some centres undefined) | inactive | – |
| NCCNCCN | inactive | – |
| Cc1ccc(O)c(C(C)(C)C)c1 | – | 25.5 µM (active) |
| C=C[Si](OCC)(OCC)OCC | inactive | – |

Read-out: Interleukin-1 alpha (IL1a), IL1A (gene 3552)
Assay: BSK_BE3C_IL1a: BioMAP Diversity Plus: BE3C Assay for Interleukin-1 alpha (IL1a) Biomarker Activity (AID 2283016; active means hit-call score of the fitted dose curve at least 0.9, where 1 is the maximum; inactive means score below 0.9)
Conditions: primary human bronchial epithelial cells; actives raise or lower the signal
How it was run: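 Signal from IL-1a ELISA, taken 24 h after chemical dosing of human bronchial epithelial cells, is compared with DMSO as baseline using bidirectional curve fitting.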

| Structure (SMILES) | outcome | AC50 |
| --- | --- | --- |
| O=C=NC1CCC(CC2CCC(N=C=O)CC2)CC1 (centres undefined) | inactive | – |
| CCc1c(C)cc(N)c(CC)c1N | inactive | – |
| CCCCC(CC)COCCC#N (centres undefined) | inactive | – |
| CCC(=O)OCc1ccccc1 | inactive | – |
| CC(=O)Nc1ccccc1O | inactive | – |
| O=P(c1ccccc1)(c1ccccc1)c1ccccc1 | inactive | – |
| OC1OC[C@@H](O)[C@H](O)[C@H]1O (some centres undefined) | inactive | – |
| NCCNCCN | inactive | – |
| Cc1ccc(O)c(C(C)(C)C)c1 | – | 29.6 µM (active) |
| C=C[Si](OCC)(OCC)OCC | inactive | – |

Read-out: Monocyte Chemoattractant Protein-1 (MCP1), CCL2 (gene 6347)
Assay: BSK_3C_MCP1: BioMAP Diversity Plus: 3C Assay for Monocyte Chemoattractant Protein-1 (MCP1) Biomarker Activity (AID 2283017; active means hit-call score of the fitted dose curve at least 0.9, where 1 is the maximum; inactive means score below 0.9)
Conditions: primary human endothelial cells (HUVEC); actives raise or lower the signal
How it was run: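 HUVEC, 3C system; 24 h chemical exposure; MCP-1 by ELISA; bidirectional curve fit vs DMSO baseline.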

| Structure (SMILES) | outcome | AC50 |
| --- | --- | --- |
| O=C=NC1CCC(CC2CCC(N=C=O)CC2)CC1 (centres undefined) | inactive | – |
| CCc1c(C)cc(N)c(CC)c1N | inactive | – |
| CCCCC(CC)COCCC#N (centres undefined) | – | 20 µM (active) |
| CCC(=O)OCc1ccccc1 | inactive | – |
| CC(=O)Nc1ccccc1O | inactive | – |
| O=P(c1ccccc1)(c1ccccc1)c1ccccc1 | inactive | – |
| OC1OC[C@@H](O)[C@H](O)[C@H]1O (some centres undefined) | inactive | – |
| NCCNCCN | inactive | – |
| Cc1ccc(O)c(C(C)(C)C)c1 | – | 27.6 µM (active) |
| C=C[Si](OCC)(OCC)OCC | inactive | – |
